High-throughput results (PubChem)
Most compounds without a hit are left out; they make up all but 3.5% or so of the library.
mHTT CaM bind – mHTT-calmodulin interaction abrogation | P42858 | AlphaScreen His-mHTT/GST-CaM binding, luminescence | inhibition, % at 15 µM | 3.6% of 190,000 active | AID 1671202
Target sequence (P42858 whole entry, looked up, change not shown): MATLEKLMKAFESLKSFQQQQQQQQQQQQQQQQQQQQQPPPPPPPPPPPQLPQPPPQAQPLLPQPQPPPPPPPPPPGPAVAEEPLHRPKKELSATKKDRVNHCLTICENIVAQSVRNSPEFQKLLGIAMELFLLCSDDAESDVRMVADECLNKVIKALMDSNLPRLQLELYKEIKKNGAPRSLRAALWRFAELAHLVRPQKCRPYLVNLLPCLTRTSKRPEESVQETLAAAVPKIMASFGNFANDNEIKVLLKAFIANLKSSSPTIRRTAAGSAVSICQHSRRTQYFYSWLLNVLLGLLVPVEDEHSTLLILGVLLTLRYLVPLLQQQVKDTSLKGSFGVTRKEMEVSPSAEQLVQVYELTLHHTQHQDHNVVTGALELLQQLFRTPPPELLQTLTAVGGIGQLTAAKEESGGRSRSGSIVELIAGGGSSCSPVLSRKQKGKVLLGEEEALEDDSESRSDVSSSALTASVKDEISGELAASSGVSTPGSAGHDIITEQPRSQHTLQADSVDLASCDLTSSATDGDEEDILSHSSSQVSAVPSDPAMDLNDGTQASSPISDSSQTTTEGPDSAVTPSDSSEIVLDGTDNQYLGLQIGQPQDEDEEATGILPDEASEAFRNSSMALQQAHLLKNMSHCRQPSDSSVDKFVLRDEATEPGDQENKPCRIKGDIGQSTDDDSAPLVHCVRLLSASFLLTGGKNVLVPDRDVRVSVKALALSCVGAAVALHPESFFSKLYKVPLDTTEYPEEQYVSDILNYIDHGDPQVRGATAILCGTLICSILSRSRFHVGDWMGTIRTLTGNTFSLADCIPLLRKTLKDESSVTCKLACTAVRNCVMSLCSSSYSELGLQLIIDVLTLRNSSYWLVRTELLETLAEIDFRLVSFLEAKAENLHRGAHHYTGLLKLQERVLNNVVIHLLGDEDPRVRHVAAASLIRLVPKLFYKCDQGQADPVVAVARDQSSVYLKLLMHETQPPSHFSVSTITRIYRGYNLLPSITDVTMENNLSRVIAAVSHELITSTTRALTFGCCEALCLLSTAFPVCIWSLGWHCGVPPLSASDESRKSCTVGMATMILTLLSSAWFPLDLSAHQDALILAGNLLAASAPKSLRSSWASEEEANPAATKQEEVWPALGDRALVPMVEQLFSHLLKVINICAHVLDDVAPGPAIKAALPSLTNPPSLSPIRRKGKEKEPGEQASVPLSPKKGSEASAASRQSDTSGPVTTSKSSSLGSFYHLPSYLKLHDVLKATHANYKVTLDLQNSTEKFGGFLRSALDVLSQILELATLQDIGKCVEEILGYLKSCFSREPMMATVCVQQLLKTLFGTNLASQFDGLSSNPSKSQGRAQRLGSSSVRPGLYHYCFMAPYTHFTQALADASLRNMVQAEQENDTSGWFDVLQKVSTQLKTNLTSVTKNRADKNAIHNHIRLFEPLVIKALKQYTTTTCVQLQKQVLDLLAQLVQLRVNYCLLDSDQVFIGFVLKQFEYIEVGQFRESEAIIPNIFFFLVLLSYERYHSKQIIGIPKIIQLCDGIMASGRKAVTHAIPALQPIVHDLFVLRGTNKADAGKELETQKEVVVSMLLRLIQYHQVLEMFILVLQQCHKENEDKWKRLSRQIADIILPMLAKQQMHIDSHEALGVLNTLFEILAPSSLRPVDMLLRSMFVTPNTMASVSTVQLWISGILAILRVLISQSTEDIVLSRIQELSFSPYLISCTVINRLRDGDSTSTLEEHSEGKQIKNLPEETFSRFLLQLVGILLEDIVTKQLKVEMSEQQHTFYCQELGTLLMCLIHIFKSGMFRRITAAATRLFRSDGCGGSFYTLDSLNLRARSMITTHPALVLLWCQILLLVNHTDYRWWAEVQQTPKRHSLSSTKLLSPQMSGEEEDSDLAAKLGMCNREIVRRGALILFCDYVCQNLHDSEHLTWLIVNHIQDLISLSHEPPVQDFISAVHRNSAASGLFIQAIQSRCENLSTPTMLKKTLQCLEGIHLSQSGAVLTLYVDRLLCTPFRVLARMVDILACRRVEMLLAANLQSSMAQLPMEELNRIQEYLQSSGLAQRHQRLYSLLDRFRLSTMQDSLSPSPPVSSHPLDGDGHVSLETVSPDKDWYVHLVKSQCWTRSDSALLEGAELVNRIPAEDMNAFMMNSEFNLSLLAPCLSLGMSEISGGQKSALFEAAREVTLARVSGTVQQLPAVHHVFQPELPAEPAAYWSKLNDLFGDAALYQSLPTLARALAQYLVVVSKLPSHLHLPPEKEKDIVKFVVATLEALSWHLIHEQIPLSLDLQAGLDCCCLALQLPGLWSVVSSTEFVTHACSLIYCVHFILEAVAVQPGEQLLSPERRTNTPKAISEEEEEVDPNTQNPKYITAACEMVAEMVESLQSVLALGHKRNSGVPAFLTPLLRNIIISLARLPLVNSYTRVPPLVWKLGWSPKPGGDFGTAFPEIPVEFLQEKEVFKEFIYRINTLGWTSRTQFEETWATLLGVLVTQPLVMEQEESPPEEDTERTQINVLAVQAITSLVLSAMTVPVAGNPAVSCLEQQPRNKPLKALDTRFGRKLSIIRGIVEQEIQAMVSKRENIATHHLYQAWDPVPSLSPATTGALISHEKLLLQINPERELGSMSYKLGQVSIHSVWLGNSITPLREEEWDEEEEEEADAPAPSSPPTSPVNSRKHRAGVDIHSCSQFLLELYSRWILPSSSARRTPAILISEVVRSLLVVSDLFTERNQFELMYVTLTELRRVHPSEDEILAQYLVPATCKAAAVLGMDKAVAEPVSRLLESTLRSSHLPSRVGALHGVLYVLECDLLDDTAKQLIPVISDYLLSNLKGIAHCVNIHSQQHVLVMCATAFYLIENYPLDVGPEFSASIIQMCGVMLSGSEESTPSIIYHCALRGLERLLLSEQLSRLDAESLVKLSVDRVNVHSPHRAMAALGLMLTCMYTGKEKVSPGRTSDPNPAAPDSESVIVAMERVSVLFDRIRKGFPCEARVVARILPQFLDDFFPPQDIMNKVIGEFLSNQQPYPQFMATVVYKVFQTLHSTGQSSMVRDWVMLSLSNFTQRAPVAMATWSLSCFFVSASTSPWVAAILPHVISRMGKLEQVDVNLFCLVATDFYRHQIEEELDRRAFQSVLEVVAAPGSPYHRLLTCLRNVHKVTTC
Pf apPOL inh – Pf-apPOL DNA polymerase inhibition; Recombinant Pf-apPOL, molecular beacon fluorescence, 1.5 h; inhibition, % at 10 µM; 0.25% of 210,000 active
Hits are given with their value; – = inactive; · = no result given; ! = a repeat was not active. No stated cut-off is given here; in the data, active means inhibition above about 50%; inactive means the rest.

SMILES	mHTT CaM bind	Pf apPOL inh
CC(C)c1nc2c(c(=O)n1CC(=O)Nc1ccccc1F)CCN(Cc1ccccc1)C2	–	–
CN(Cc1ccccc1)S(=O)(=O)c1cc(C(=O)Nc2ccccc2Cl)ccc1F	–	–
CCC1(CC)OC(c2cccc([N+](=O)[O-])c2)Nc2ccccc21 (centres undefined)	–	–
CCOc1ccc(C2OC(=O)Cc3cc(OCC)c(OCC)cc32)cc1OCC (centres undefined)	–	–
O=C(COc1ccc(Cl)cc1)Nc1nnc(Cc2cccs2)o1	78	–
CN(Cc1ccccc1)c1cc2c(c3c1ccn3C)C1CCC2O1 (centres undefined)	72	–
COc1ccccc1C(=O)N1CCN(c2cc(-c3cccnc3)[nH]n2)CC1	–	–
Nc1c(Oc2ccccc2)c(Oc2ccccc2)c(N)c2c1C(=O)c1ccccc1C2=O	97	–
COc1ccccc1C(CC(=O)N1CCCC1)c1ccc2c(c1)OCO2 (centres undefined)	–	–
COc1cc(-c2nc3cc(C(C)(C)C)ccc3o2)ccc1O	56	–
Cn1cccc1C1CC(c2ccccc2Cl)=NN1C(=O)CN1CCOCC1 (centres undefined)	–	–
CCN(CC)c1cc(C)c2cc(NC(=O)/C=C/c3cccnc3)ccc2n1	–	–
COc1ccc(C2CC(c3ccc(F)cc3)=NN2C(=O)CN2CCC(C)CC2)cc1 (centres undefined)	–	–
N#CC(=Cc1ccsc1Sc1ccc(Cl)cc1)C(=O)c1cccs1	·	–
CCC(=O)N(C)CC1CC(c2ccc(OC)cc2)=NO1 (centres undefined)	–	–
N#CC(=CN1CCN(c2ccccc2)CC1)S(=O)(=O)c1ccccn1	·	–
COCCN=C1Nc2ccccc2NC12CCCN(C(=O)Cc1ccc(Cl)cc1)C2 (centres undefined)	99.9	–
O=C(Nc1cc(F)cc(F)c1)C1CCN(c2cc(N3CCCC3)ncn2)CC1	–	–
COc1ccccc1C1=N/C(=C\c2ccccc2)C(=O)O1	–	–
CC1(C)CC(=O)c2cc(C(=O)Nc3cccc(Cl)c3)c(=O)n(-c3ccc(Cl)cc3)c2C1	–	–
COc1ccc(-c2ccccc2)cc1NCc1ccccn1	72.5	–
CCOCC(=O)N1CCCC(c2ccnc(Nc3ccccc3C)n2)C1 (centres undefined)	–	–
O=C(CN1C(=O)/C(=C/c2ccc(C(F)(F)F)cc2)Sc2ccccc21)NCCN1CCCC1	84	–
Oc1c(Cl)cc(Br)cc1C=Nc1ccc2ncccc2c1	82	–
NC(=O)c1cc2cc(Br)ccc2oc1=Nc1ccc(Br)cc1	–	–
SMILES	mHTT CaM bind	Pf apPOL inh
COC(=O)CNC(=O)N1CCCC1c1cccc(C)c1 (centres undefined)	–	–
CCOC(=O)CNC(=O)N1CC2CCCN2c2ccccc21 (centres undefined)	–	–
CCC(C)c1ccccc1OCC(O)CNC(C)(C)C (centres undefined)	–	–
Cc1cc(S(=O)(=O)N2CCC3(C2)C(=O)Nc2ccccc23)ccc1F (centres undefined)	96	–
COc1cccc(C(C)NC(=O)c2cc3c(s2)CN(C2CCCC2)C3)c1 (centres undefined)	–	–
COc1ccccc1-c1cnn2c(Nc3ccc(NC(C)=O)cc3)cc(C)nc12	53.7	–
COc1cc(/C=C2/C(=O)N(c3ccc(Cl)c(Cl)c3)N=C2C)cc(OC)c1O	67	–
COc1ncc(C(=O)N2CCN(c3cccc(C)c3)CC2)cn1	–	–
Cc1ccc(C(C)(c2ccc(N)cc2)c2ccc(N)cc2)cc1	67.6	–
COc1cc(O)c(C(CC(=O)N2CCN(c3ccccc3)CC2)c2ccc3c(c2)OCO3)c(OC)c1 (centres undefined)	61.8	–
CC(=O)N1CCc2cc(N3CC(C(=O)Nc4ccc(Cl)cc4F)CC3=O)ccc21 (centres undefined)	–	–
O=C1N=C(N2CCCC2)S/C1=C/C=C/c1ccccc1	76.0	–
COc1ccc(N2CCC(CNS(=O)(=O)c3cccc(C(F)(F)F)c3)C2)cc1 (centres undefined)	73	–
CCSC1=NSC2=NC(=O)/C(=C\c3ccc(F)cc3)C(=N)N12	–	–
CC(C)(C)S(=O)(=O)C(C#N)=CNN=Cc1c(Cl)cccc1Cl	·	–
CCNC(=O)N1CC=C(C(=O)Nc2ccc(F)cc2)CC1	–	–
NS(=O)(=O)c1ccc(NS(=O)(=O)c2ccc(NC(=S)Nc3ccccc3)cc2)cc1	–	·
O=C(NCCNC(=O)c1ccc(F)c(F)c1)c1ccc(NC(=O)c2ccc(F)cc2)cc1	69	–
CCN(CC)c1nc(C)nc2sc(C(=O)Nc3cc(OC)ccc3OC)c(C)c12	–	–
Cc1ccc2[nH]c3c(c2c1)CCCC3=O	–	–
CCOc1ccc(Cl)cc1/C=C1/C(=O)ON=C1C	–	–
N#Cc1cccc(CN2CCCCC2c2nncn2CC2CC2)c1 (centres undefined)	–	–
COc1ccc(C(CC(=O)NC2CCCC(C)C2C)NS(=O)(=O)c2ccc(F)cc2)cc1 (centres undefined)	–	–
CN(C)c1ccc(C=NNS(=O)(=O)c2ccc(Cl)cc2)cc1	·	–
Cc1noc(C2CN(C(=O)CCCc3ccccc3)CC23CCOCC3)n1 (centres undefined)	–	–
SMILES	mHTT CaM bind	Pf apPOL inh
CCN1CCN(c2nc(Cc3ccccc3)nc3sc4c(c23)CCCC4)CC1	66	–
O=C(O)C1CC=CCC1c1ccc(Cl)cc1Cl (centres undefined)	·	–
COCCCNC(=O)CN1C(=O)/C(=C/c2ccc(C(F)(F)F)cc2)Sc2ccccc21	56	–
CN(C)CCN(C(=O)c1ccccc1S(C)(=O)=O)c1nc2c(Cl)cccc2s1	–	–
O=C(NC1CCCCCC1)c1c(O)c2cccc3c2n(c1=O)CC3	–	–
COc1ccc(-c2[nH]ncc2-c2cnc(C)s2)c(O)c1	–	–
N#Cc1ccccc1Nc1sc(C(=O)c2ccccc2)c(N)c1C(N)=O	–	–
C=CCn1c(=N)n(CC(O)c2ccc(-c3ccccc3)cc2)c2ccccc21 (centres undefined)	96.3	–
COc1ccc(N(CC(=O)Nc2ccc(F)cc2F)S(=O)(=O)c2ccccc2)c(OC)c1	–	–
Cc1cc(C(=O)NNC(=O)C2CCN(c3nccc(C(F)(F)F)n3)CC2)nn1C(C)(C)C	·	–
CCCS(=O)(=O)N1CCC(n2c(-c3cccs3)nc3cccnc32)C1 (centres undefined)	–	–
Cc1ccc(F)c(N2CCN(C(=O)CC(C)C)C(C)C2=O)c1 (centres undefined)	–	–
O=C(c1cccs1)N1CCN(Cc2nc(-c3ccco3)cs2)CC1	–	–
CC(=O)N1CCc2ccccc2C1C(=O)N1CCN(c2ccc(F)cc2)CC1 (centres undefined)	–	–
Cn1cc(C(=O)NC2=NCCS2)c2n[nH]c(=O)c-2c1	–	–
COc1cc(OC)c(OC)cc1CN1CCc2nc(N3CCCC3)ncc2C1	–	–
CCOC(=O)c1ccc(Oc2c(C)oc3c(CN4CCN(CC)CC4)c(O)ccc3c2=O)cc1	–	–
N#CCCNCCN1CCCC1=O	–	–
COc1cc(C2C(=C(O)c3ccccc3)C(=O)C(=O)N2CCC(=O)O)ccc1O (centres undefined)	–	–
CC(Nc1ccc(Cl)cc1N)c1ccccc1 (centres undefined)	98	–
CCCCC[C@@H](C)N1C[C@H](COCc2ccccc2)Oc2cc(N3CC[C@@H](N(C)C)C3)ccc2S1(=O)=O	–	–
COC(=O)[C@H](CC(C)C)N(CCc1cn(Cc2ccccc2)nn1)S(=O)(=O)c1ccc(F)cc1Br	–	–
